About 83,000 compounds went through this panel and 20% of them were active in at least one assay; those are over-represented in the sample as a whole.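 Cell lines were cultured in 96-well plates, exposed to a single compound concentration, and assessed for percent growth 48 hours later.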 Activity calls are given as the source filed them. How the source made its calls: active means growth percent below 10; inactive means the rest.
The compounds below were run on MDA-MB-468 breast (assay: NCI-60 one-dose screen, 48 h (100 = growth as untreated, 0 = no growth, -100 = all killed)). Details: 10 µM unless noted.
In the case of CN1CCN(CCCOc2cccc3nc(Nc4ccc(Cl)c(C(F)(F)F)c4)ccc23)CC1, the growth is reported as -2.83% (active).
In the case of C=C(C)[C@@H]1CC[C@]2(C(N)=O)CC[C@]3(C)[C@H](CC[C@@H]4[C@@]5(C)CC[C@H](OCCC#N)C(C)(C)[C@@H]5CC[C@]43C)[C@@H]12, the growth is reported as 72.2% (inactive).
CC(=O)OC1CC2C(C)(C)CCC[C@]2(C)C2=C1C(O)=C(C(C)C)C(=O)C2=O (stereo not given in full) was tested, and the growth was -49.5% (active).
For Fc1ccccc1-c1nc(-c2nc3cc(Cl)c(Cl)cc3[nH]2)c2ccccn12, the growth was 63.1% (inactive).
For CC(C)[C@H](CO)Nc1nc(Nc2ccc(C(=O)NCCNS(=O)(=O)c3cccc4c(N(C)C)cccc34)c(Cl)c2)c2ncn(C(C)C)c2n1, the growth was -14.1% (active).
For Fc1cccc(-c2ccc3c(c2)C2(CCNCC2)CN3)c1, the growth was 116% (inactive).
With COc1cc(C2NC(=O)c3ccccc3N2)ccc1OCCCCCOc1c(OC)cc(C2=NOC(c3cc(OC)c(OC)c(OC)c3)C2)cc1OC (stereo not given) the growth was 9.53% (active).
With Cn1cc(-c2csc(-c3c[nH]c4ccccc34)n2)c2ccnc(Cl)c21 the growth was -9.03% (active).
For O=C1C(Cl)=C(N/N=c2/[nH][nH]/c(=N/NC3=C(Cl)C(=O)c4ccccc4C3=O)c3ccccc23)C(=O)c2ccccc21, the growth was 62.9% (inactive).
In the case of O=C(CNc1nc(-c2ccc(Cl)cc2)cs1)Nc1ccc(-c2nc3ccccc3s2)cc1, the growth is reported as -39.5% (active).
With COc1cc(CC#N)c([N+](=O)[O-])cc1OC the growth was 100% (inactive).
With CN1CCOCCN(C)Cc2ccc3ccc(cc3c2)CN(C)CCOCCN(C)Cc2ccc3ccc(cc3c2)C1 the growth was 52.9% (inactive).
With O=c1c2cccc3c(N4CCOCC4)ccc(c32)c2nc3ccccc3n12 the growth was -63.5% (active).
In the case of C=C(c1ccc(C(=O)O)cn1)c1cc2c(cc1C)C(C)(C)CCC2(C)C, the growth is reported as 91.5% (inactive).
Cc1cccc2c(=O)c3c(sc12)c(NCCNCCO)nc1ccccc13 was tested, and the growth was -19.1% (active).
For O=C1COCCN1c1ccc(NCc2cn(C(=O)c3ccc(Cl)cc3)c3ccccc23)cc1, the growth was -66.6% (active).
In the case of COc1ccc(/C=C/C(=O)/C=C(/C=C/c2ccc(OC)c(OC)c2OC)OB(F)F)c(OC)c1OC, the growth is reported as 39.1% (inactive).
For COc1cc(/C=C/c2cc(/C=C/c3ccc(O)c(OC)c3)n(-c3c(Cl)cccc3Cl)c(=O)n2)ccc1O, the growth was 29.6% (inactive).
With CC(C)(C)c1ccc(OCCCCCCCN2CCNCC2)cc1 the growth was -54% (active).
CC(C)(O)C(=O)O was tested, and the growth was 108% (inactive).
O=C(Nc1cccc(-n2cc(-c3ccncc3)c(-c3ccc(O)c(Cl)c3)n2)c1)c1ccc(Cl)c(Cl)c1 was tested, and the growth was 68.9% (inactive).
With COc1ccc(C(O)c2cc3c(N)c(C(=O)Nc4ccccc4)sc3nc2C)cc1 (stereo not given) the growth was 9.92% (active).
For COC(=O)c1nc(-c2ccccc2)oc1S(=O)(=O)N(C)CCO, the growth was 6.31% (active).
Clc1nc2ccc(Br)cc2cc1-c1nc2ccccc2[nH]1 was tested, and the growth was 76.3% (inactive).
With CCCN1CCN(c2ccc3nc(-c4ccc5nc(-c6cc(OC)ccc6OC)[nH]c5c4)[nH]c3c2)CC1 the growth was 114% (inactive).
COc1ccc(C2c3cccn3-c3ccccc3N2C(C)=O)cc1 (stereo not given) was tested, and the growth was 93.9% (inactive).
For OC(COc1cccc2ccccc12)CN1CCN(c2ccccc2)CC1 (stereo not given), the growth was 77.6% (inactive).
In the case of N#Cc1c(N)[nH]c(S)c1C#N, the growth is reported as 103% (inactive).
In the case of CCCCCCN(CCCCCC)CCCNc1nccc2ccccc12, the growth is reported as -6.34% (active).
CCCCc1c(CCC)c(=N)c2ccccc2n1C was tested, and the growth was 74.2% (inactive).
With Cl.Fc1c[c-]c(-c2ccccn2)c(F)c1.[Pt].c1ccc(P(c2ccccc2)C([PH+](c2ccccc2)c2ccccc2)[PH+](c2ccccc2)c2ccccc2)cc1 the growth was -4.27% (active).
With COc1ccc2nc3cc(Cl)ccc3c(NCCCNCCO)c2c1 the growth was -34.1% (active).
CCN1CCN(c2cc(C(=O)Nc3nc4ccc(Oc5ccnc(C(=O)NC)c5)cc4s3)cc(C(F)(F)F)c2)CC1 was tested, and the growth was 43.3% (inactive).
In the case of CCOc1ccc(S(=O)(=O)Nc2ccc3c(c2)N(S(=O)(=O)CC)CCC3)cc1, the growth is reported as 85.4% (inactive).
CCCc1cc2cc(-n3nc(CC)c4c3CC(C)(C)CC4=O)cc(NC3CCC(O)CC3)c2c(=O)[nH]1 (stereo not given) was tested, and the growth was -22.7% (active).
In the case of Cc1cc(N(CCNc2ccnc3cc(Cl)ccc23)Cc2ccc3c(c2)OCO3)nc(N2CCN(C)CC2)n1, the growth is reported as -59% (active).
In the case of COC(=O)[C@@H](CCCCNC(=O)[C@]12CCC(C)(C)C[C@@H]1C1=CC[C@@H]3[C@@]4(C)C/C(=C/c5ccco5)C(=O)C(C)(C)[C@@H]4CC[C@@]3(C)[C@]1(C)CC2)NC(=O)[C@]12CCC(C)(C)C[C@@H]1C1=CC[C@@H]3[C@@]4(C)C/C(=C/c5ccco5)C(=O)C(C)(C)[C@@H]4CC[C@@]3(C)[C@]1(C)CC2, the growth is reported as 109% (inactive).
COc1cc2c(cc1OC)C(Sc1ccc(Cl)cc1)c1c(nc(N)c(C#N)c1N)O2 (stereo not given) was tested, and the growth was -23.6% (active).
For CCc1oc2ccccc2c1C(=O)c1cc(Br)c(O)c(Br)c1, the growth was 6.28% (active).
With CCNc1ccc2ccccc2c1N=Nc1ccc(N=Nc2ccccc2)cc1 the growth was 104% (inactive).

From PubChem BioAssay (NCI)
